# Where “and” joins values, the source holds several entries; their conditions need not be identical. Equal values may be shown once. More than one record can exist for a structure, and the calls need not agree. Calls of active or inactive are those of the source. Rule for the calls: active = hit-call score of the fitted dose curve at least 0.9, where 1 is the maximum; inactive = score below 0.9.
# Experiments:
# [1] = read-out: Interleukin 17F (IL17F), IL17F (gene 112744); assay: BSK_BT_xIL17F: BioMAP Diversity Plus: BT Assay for Interleukin 17F (IL17F) Biomarker Activity (AID 2284243); details: primary human B cells with PBMC
# In short: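 Measures secreted IL-17F from a human B cell plus PBMC co-culture at 24 h post-dose by Luminex xMAP, with DMSO defining baseline activity.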
# [2] = read-out: Actin alpha 1 (ACTA1), ACTA1 (gene 58); assay: BSK_MyoF_ACTA1: BioMAP Diversity Plus: MyoF Assay for Actin alpha 1 (ACTA1) Biomarker Activity (AID 2284244); details: primary human lung fibroblasts
# In short: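 Cells were exposed to chemical for 24 h before a-SMA levels were quantified by ELISA in human lung fibroblasts. Increases were fitted against DMSO as negative control; parallel SRB staining (0.1% after 10% TCA fixation, 560 nm) assessed cytotoxicity.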
# [3] = read-out: Interleukin 2 (IL2), IL2 (gene 3558); assay: BSK_BT_xIL2: BioMAP Diversity Plus: BT Assay for Interleukin 2 (IL2) Biomarker Activity (AID 2284245); details: primary human B cells with PBMC
# In short: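 The BT system combines human B cells with peripheral blood mononuclear cells. Twenty-four hours after chemical dosing, secreted IL-2 was measured with xMAP bead technology, and responses were analyzed as increases over DMSO controls.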
# [4] = read-out: Basic fibroblast growth factor (bFGF), FGF2 (gene 2247); assay: BSK_MyoF_bFGF: BioMAP Diversity Plus: MyoF Assay for Basic fibroblast growth factor (bFGF) Biomarker Activity (AID 2284246); details: primary human lung fibroblasts
# In short: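 Chemicals are added to human lung fibroblast cultures and incubated 24 h. bFGF is then measured by ELISA, while parallel cultures receive SRB staining for total protein as a cytotoxicity check. Data are fitted upward against DMSO.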
# [5] = read-out: Collagen IV, COL4A1 (gene 1282); assay: BSK_MyoF_CollagenIV: BioMAP Diversity Plus: MyoF Assay for Collagen IV Biomarker Activity (AID 2284247); details: primary human lung fibroblasts
# In short: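 Human lung fibroblast system, 24 h chemical exposure. Endpoint: Collagen IV by ELISA, upward fit vs DMSO.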
# [6] = read-out: Monokine induced gamma interferon (MIG), CXCL9 (gene 4283); assay: BSK_KF3CT_MIG: BioMAP Diversity Plus: KF3CT Assay for Monokine induced gamma interferon (MIG) Biomarker Activity (AID 2284248); details: primary human keratinocytes with fibroblasts
# In short: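 The assay uses a co-culture of human keratinocytes and foreskin fibroblasts. Measurement occurs 24 hours after dosing, with MIG detected by ELISA and the DMSO control as baseline.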
# [7] = read-out: Vascular cell adhesion molecule 1 (VCAM1), VCAM1 (gene 7412); assay: BSK_BF4T_VCAM1: BioMAP Diversity Plus: BF4T Assay for Vascular cell adhesion molecule 1 (VCAM1) Biomarker Activity (AID 2284249); details: primary human bronchial epithelial cells with fibroblasts
# In short: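 Cell-surface VCAM-1 quantified by ELISA after 24 h chemical exposure of human bronchial epithelial/dermal fibroblast co-cultures, with SRB staining in parallel wells for cytotoxicity; DMSO baseline, positive-direction fitting.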
# [8] = read-out: Collagen I, COL1A1 (gene 1277); assay: BSK_hDFCGF_CollagenI: BioMAP Diversity Plus: hDFCGF Assay for Collagen I Biomarker Activity (AID 2284250); details: primary human foreskin fibroblasts
# In short: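 Collagen I ELISA, primary human foreskin fibroblasts, 24 h chemical exposure, DMSO = negative control/baseline, positive fitting direction.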
# [9] = read-out: Interferon-inducible T-cell alpha chemoattractant (ITAC), CXCL11 (gene 6373); assay: BSK_hDFCGF_ITAC: BioMAP Diversity Plus: hDFCGF Assay for Interferon-inducible T-cell alpha chemoattractant (ITAC) Biomarker Activity (AID 2284251); details: primary human foreskin fibroblasts
# In short: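 Chemical dosing of primary human foreskin fibroblast cultures preceded ELISA measurement of I-TAC at 24 h. Response was analysed in the positive direction using DMSO as baseline, while parallel SRB staining measured cytotoxicity.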
# [10] = read-out: Plasminogen activator inhibitor-1 (PAI1), SERPINE1 (gene 5054); assay: BSK_KF3CT_PAI1: BioMAP Diversity Plus: KF3CT Assay for Plasminogen activator inhibitor-1 (PAI1) Biomarker Activity (AID 2284252); details: primary human keratinocytes with fibroblasts
# In short: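 Cells (human keratinocytes co-cultured with foreskin fibroblasts) are exposed to test chemical for 24 h. PAI-1 is then measured by ELISA and analysed for signal gain against DMSO.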
smiles,measurement,setting,value
Cn1cnc([N+](=O)[O-])c1Sc1ncnc2nc[nH]c12,outcome,[1],inactive
same,AC50,[2],0.254 µM (active)
same,outcome,[2],inactive
same,AC50,[3],9.43 µM (active) and 12.6 µM (active)
same,outcome,[4],inactive
same,outcome,[5],inactive
same,outcome,[6],inactive
same,AC50,[7],12.6 µM (active)
same,outcome,[7],inactive
same,outcome,[8],inactive
same,AC50,[9],3.66 µM (active) and 12.6 µM (active)
same,outcome,[10],inactive

# — PubChem BioAssay (EPA / NIEHS)
